About 83,000 compounds went through this panel and 20% of them were active in at least one assay; those are over-represented in the sample as a whole.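 Growth was measured after 48 h exposure to one concentration of compound in 96-well plates. Values under 10 count as active.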 Calls of active or inactive are those of the source.
How the values were obtained:
Assay in all cases: NCI-60 one-dose screen, 48 h (100 = growth as untreated, 0 = no growth, -100 = all killed)
Conditions in all cases: 10 µM unless noted
[1] = tested on: HCT-15 colon
[2] = tested on: HT29 colon
[3] = tested on: SNB-75 CNS
[4] = tested on: SNB-19 CNS
[5] = tested on: U251 CNS
[6] = tested on: PC-3 prostate
[7] = tested on: SK-MEL-5 melanoma
[8] = tested on: UACC-62 melanoma
[9] = tested on: LOX IMVI melanoma
[10] = tested on: SK-MEL-28 melanoma
[11] = tested on: SK-MEL-2 melanoma
[12] = tested on: EKVX NSCLC
[13] = tested on: SN12C renal
[14] = tested on: UO-31 renal
[15] = tested on: TK-10 renal
[16] = tested on: ACHN renal
[17] = tested on: CAKI-1 renal
[18] = tested on: A498 renal
[19] = tested on: CCRF-CEM leukemia
[20] = tested on: MOLT-4 leukemia

Measured: growth

Oc1cccc2ccc(-c3nnc(SCc4ccc(O)c5ncccc45)n3-c3ccccc3)nc12
inactive: [1] 16.5% | [2] 81.3% | [6] 12.4% | [10] 22% | [11] 25.5% | [12] 15.3% | [13] 20% | [15] 14.2% | [17] 18.1% | [18] 31.5% | [19] 11.6% | [20] 12.2%
active: [3] 9.14% | [4] 9.4% | [5] 8.21% | [7] -31.1% | [8] -4.13% | [9] 5.48% | [14] -22.8% | [16] 7.49%

COc1ccc(S(=O)(=O)NCCCNc2nccc(-c3[nH]c(-c4ccccc4)nc3-c3ccc(Cl)c(O)c3)n2)cc1
inactive: [1] 93.7% | [2] 73.8% | [3] 108% | [4] 105% | [5] 83.3% | [6] 66.4% | [7] 56.9% | [8] 18.1% | [9] 56.9% | [10] 23.5% | [11] 15.4% | [12] 113% | [13] 84.2% | [14] 116% | [15] 126% | [16] 96.2% | [17] 102% | [18] 116% | [19] 40.3% | [20] 51.2%

COc1cc2nc(Cl)nc(Nc3cccc(C4=Nc5c(N)nc(N)nc5NC(c5ccc(F)cc5)C4)c3)c2cc1OC (stereo unspecified)
active: [1] 0.163% | [2] 9.87% | [5] -22% | [9] -53.6% | [19] 5.4%
inactive: [3] 85.9% | [4] 31.7% | [6] 59.9% | [7] 67.1% | [8] 93% | [10] 94.6% | [11] 86% | [12] 89.6% | [13] 81.9% | [14] 91.8% | [15] 112% | [16] 97.3% | [17] 88.8% | [18] 77.9%

N#Cc1ccccc1Cn1c2nc(=N)c3ccccc3c-2nc2ccccc21
inactive: [1] 41.5% | [2] 15.4% | [3] 93.8% | [4] 65.8% | [5] 70.4% | [6] 56.8% | [7] 32.5% | [8] 56.5% | [9] 51.1% | [10] 90.2% | [11] 87.9% | [12] 49.4% | [13] 61.5% | [14] 51.3% | [15] 102% | [16] 56.4% | [17] 50.9% | [18] 69.7% | [19] 70.6%

CC(C)(C)c1ccc(C(=O)Nc2sc3c(c2C(N)=O)CC/C(=N\O)C3)cc1
active: [2] 5.87% | [7] -29.4% | [9] 3.93% | [11] -3.77% | [14] -33.7%
inactive: [1] 10.4% | [3] 44.2% | [4] 26.7% | [5] 17.9% | [6] 18.7% | [8] 12.7% | [10] 31.4% | [12] 25.9% | [13] 21.5% | [15] 32% | [16] 12.2% | [17] 12.7% | [18] 34.6% | [19] 10.1% | [20] 15%

COc1ccc(-c2cc(-c3ccc(Cl)cc3)c(C#N)c(=O)n2Cc2ccc(C(=O)O)cc2)cc1
inactive: [1] 79% | [2] 117% | [4] 90.1% | [5] 84.3% | [6] 68.9% | [7] 87.2% | [8] 18.4% | [9] 75.7% | [10] 60.7% | [11] 61.9% | [12] 98.2% | [13] 103% | [14] 68.1% | [15] 116% | [16] 102% | [17] 70.3% | [18] 83% | [19] 30.7% | [20] 53.1%
active: [3] 3.46%

C=CCn1c(SCC(=O)Nc2ccc(C(=O)/C=C/c3cccc([N+](=O)[O-])c3)cc2)nnc1-c1c[nH]c2ccccc12
inactive: [1] 91.7% | [2] 98.4% | [3] 97% | [4] 89.4% | [5] 94.4% | [6] 77.8% | [7] 59.5% | [8] 66.9% | [9] 31.1% | [10] 95.4% | [11] 93.9% | [12] 89.1% | [13] 85.2% | [14] 67.8% | [15] 102% | [16] 91.1% | [17] 87.1% | [18] 87.4%

Cc1ccc(-c2cc3nc(C(Cl)Cl)nc(-c4ccco4)n3n2)cc1
inactive: [1] 14.9% | [3] 66.8% | [7] 90.1% | [8] 37.9% | [9] 92.2% | [11] 83.2% | [13] 66.4% | [14] 33.6% | [15] 29.2% | [19] 89.3% | [20] 94.2%
active: [2] 0.475% | [4] 8.51% | [5] 1.02% | [6] 4.32% | [10] 5.86% | [12] 5.4% | [16] -19.9% | [17] -5.91% | [18] -29.1%

From PubChem BioAssay (NCI)
